Data from PubChem BioAssay AID893 (National Center for Advancing Translational Sciences (NCATS), 2007).
The whole screen tested about 75,000 compounds, of which about 5,700 (7.6%) were called active. Where a call stands in place of a potency, no number is given. Another 7% or so got no clear call; they are omitted. The call rests on the fitted dose curve; in most records, active means well fitted inhibition curve with a large enough effect; inconclusive means small, poorly fitted or top-dose-only effect; inactive means no such curve, though single readings can be large or run the other way. For the sample, actives were picked, then their nearest neighbours and some compounds at random.

Each compound was assayed against 3-hydroxyacyl-CoA dehydrogenase type-2 (Homo sapiens) (UniProt Q99714) (assay: qHTS Assay for Inhibitors of HSD17B4, hydroxysteroid (17-beta) dehydrogenase 4). Settings: recombinant HSD17B10, NADH fluorescence kinetic; series mostly up to 57.1 µM.
Outline: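 Activity followed as NADH fluorescence increase (ex 360, em 450 nm) every 30 seconds for 4 min, using final 90 uM beta-hydroxybutyryl CoA and 1 mM NAD+. Recombinant His-tagged enzyme, 20 nM, pH 9.0 Tris buffer, 15 min compound preincubation.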
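Further: the protocol describes HADH2 (HSD17B10) and not the HSD17B4 of the title; nearly all actives have a fitted effect of over 70% in size.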
Potency means the concentration at half of the fitted maximal effect.

| Compound | Potency | activity change, negative = inhibition |
| --- | --- | --- |
| COc1ccc2nc(NC3=NCN(CC4CCCO4)CN3)nc(C)c2c1 (stereo not given) | 31.6 µM (active) | – |
| CCOC(=O)N1CCC(NC(=O)COc2cc(=O)n(C)c3ccccc23)CC1 | inactive | – |
| CCOC(=O)c1cc2n(c1N)-c1ccccc1C2=O | inactive | – |
| Cc1ccc(-n2ncc3c2ncn2nc(-c4ccco4)nc32)c(C)c1 | 25.1 µM (active) | – |
| O=c1cccc(-c2ccc(Br)cc2)o1 | inactive | – |
| COc1cccc(-n2c(Cc3cc(=O)[nH]c(=O)[nH]3)nnc2SCC(=O)Nc2ccccc2)c1 | inactive | – |
| c1cc(-n2cnnn2)ccc1NC1=NCCC1 | inactive | – |
| CC(C)(C)C(=O)CCN1C(=O)C2(OCCO2)c2ccccc21 | inactive | – |
| CCCN1C(=O)C(NC(C)=O)c2cc(OC)ccc21 (stereo not given) | inactive | – |
| OC(CCl)CCl | inactive | – |
| c1ccc2sc(SCCSc3nc4ccccc4s3)nc2c1 | – | 2.8% [at 11.4 µM] (inactive) |
| Cc1c(C)c2c(c(C)c1O)CC[C@@](C)(CN1CCN(c3cc(N4CCCC4)nc(N4CCCC4)n3)CC1)O2 | inactive | – |
| CN(C)CCCn1c(N)c(C#N)c2nc(C#N)c(C#N)nc21 | 25.1 µM (active) | – |
| Cc1cccc(NC(=O)c2ccc3ccccc3n2)n1 | inactive | – |
| Cc1ccc(C(=O)OCC(=O)NCc2ccc3c(c2)OCO3)s1 | inactive | – |
| COc1ccccc1OCCNCC(O)COc1cccc2[nH]c3ccccc3c12 (stereo not given) | inactive | – |
| CCOC(=O)c1c(C)[nH]c(C(=O)COc2ccc3c(c2)OCO3)c1C | inactive | – |
| COc1cccc(Cn2c(=O)c(CCc3ccccc3)nc3cnc(N(C)C)nc32)c1 | 25.1 µM (active) | – |
| CCOC(=O)N1CCC(Nc2c(NCCN3CCN(c4cccc(Cl)c4)CC3)c(=O)c2=O)CC1 | inactive | – |
| Cc1nn(CC(=O)Nc2ccc3c(c2)nc(CN2CCCCC2)n3C)c(=O)c2ccccc12 | inactive | – |
| CCN(CC)S(=O)(=O)N1CCC(C(=O)NC(C)CCc2ccccc2)CC1 (stereo not given) | inactive | – |
| COC(=O)c1cnn2c(C(F)(F)F)cc(-c3ccco3)nc12 | 25.1 µM (active) | – |

| Compound | Potency | activity change, negative = inhibition |
| --- | --- | --- |
| COc1cccc(OC)c1C(=O)Nc1nnc(C(C)C)s1 | inactive | – |
| C=C[C@](C)(O)CCC1C(=C)CCC2[C@@](C)(CO)CCC[C@@]12C (stereo not given in full) | inactive | – |
| Cc1cc(Nc2ccc(Br)cc2F)n2ncnc2n1 | inactive | – |
| NC[C@@H]1O[C@H](O[C@@H]2[C@H](O[C@@H]3O[C@H](CO)[C@@H](COC[C@H]4O[C@@H](CN)[C@@H](O)[C@@H](O)[C@@H]4N)[C@@H]3O)[C@@H](O)[C@@H](N)C[C@H]2N)[C@@H](N)[C@H](O)[C@@H]1O | inactive | – |
| CCCS(=O)(=O)N1CCN(C(=O)c2cccs2)CC1 | inactive | – |
| CC1=C(C(=O)OCc2ccccc2)C(c2ccc(C(F)(F)F)cc2)NC(=O)N1CCCCCC(=O)O (stereo not given) | inactive | – |
| CCS(=O)(=O)N1CCCC(C(=O)NCc2ccc(C)cc2)C1 (stereo not given) | inactive | – |
| Cc1ccc(Cc2cncc(O)c2)cc1S(=O)(=O)O | inactive | – |
| COC(=O)c1ccc(S(=O)(=O)c2ccc(C(=O)OC)s2)s1 | inactive | – |
| CC(C)C(N)C(=O)OCCOCn1cnc2c(=O)[nH]c(N)nc21 (stereo not given) | inactive | – |
| O=C(OCCN1CCOCC1)C1(c2ccccc2)CCCCC1 | inactive | – |
| COC(=O)c1ccc(C2NC(=O)NC(C)=C2C(=O)N(C)C)cc1 (stereo not given) | inactive | – |
| Cc1cnc(CNc2nc(-c3cccnc3)nc3ccccc23)cn1 | inactive | – |
| CC(C)Cn1c(CCC(=O)O)ccc1-c1cccs1 | 31.6 µM (active) | – |
| OCCCNCc1ccccn1 | – | -1.43% [at 11.4 µM] (inactive) |
| Cn1cc(-c2nc3cnc(N4CCNCC4)nc3n(CCC#N)c2=O)c2ccccc21 | inactive | – |
| CCOC(=O)Cc1c(C)nc2c(C#N)c(C)nn2c1C | 25.1 µM (active) | – |
| CCOC(=O)c1[nH]c2ccc(OC)cc2c1NC(=O)N1CCOCC1 | 25.1 µM (active) | – |
| COc1cccc(-c2nc(Nc3ccncc3)c3ccccc3n2)c1 | inactive | – |
| COCc1cc(C)nc(Nc2cc(C)ccc2C)c1C#N | inactive | – |
| O=C(CSc1nc(-c2ccco2)cc(C(F)(F)F)n1)NCc1cccs1 | inactive | – |
| Cc1ccc(S(=O)(=O)N2CC(=O)Nc3ccccc32)cc1C | inactive | – |

| Compound | Potency | activity change, negative = inhibition |
| --- | --- | --- |
| CSCCC(Nc1nc2ccccc2s1)C(=O)O (stereo not given) | inactive | – |
| O=C(c1cnccn1)N1CCC[C@@]2(CCN(Cc3ccncc3)C2)C1 | inactive | – |
| CC(C)CCNC(=O)CCNS(=O)(=O)c1ccc(Cl)cc1 | inactive | – |
| CN(C)c1ncc2nc(-c3ccc(F)cc3)c(=O)n(Cc3ccc(F)cc3)c2n1 | 3.98 µM (active) | – |
| O=c1oc2cc(O)ccc2cc1-c1ccc(F)cc1 | inactive | – |
| Cc1c(C(=O)NCCN2CCOCC2)sc2nc(-c3ccc(F)cc3)cn12 | inactive | – |
| O=C(COC(=O)CCC(=O)c1cccs1)NCc1ccco1 | 25.1 µM (active) | – |
| Cc1nc2cc(S(=O)(=O)C(F)(F)F)ccc2s1 | inactive | – |
| c1nnc2c3c4c(sc3ncn12)CCC4 | inactive | – |
| COc1cccc(Cn2c(=O)c(C)nc3cnc(Oc4ccccc4)nc32)c1 | inactive | – |
| COc1ccc2oc(=O)c(C(=O)N3CCCc4ccccc43)cc2c1 | inactive | – |
| O=C(CNS(=O)(=O)c1ccc(Br)s1)NCc1ccc2c(c1)OCO2 | inactive | – |
| COc1ccc(C(=O)CSc2nnc(COc3ccccc3)n2Cc2ccco2)cc1 | inactive | – |
| CC(NC(=O)c1ccc(Cl)cc1)C(=O)N1CCCCC1 (stereo not given) | inactive | – |
| CCOc1ccc2cc(C#N)c(SCC(=O)OC)nc2c1 | inactive | – |
| Cc1nc(Nc2ccc3c(c2)OCCO3)c2nnn(Cc3ccccc3Cl)c2n1 | 31.6 µM (active) | – |
| Cc1ccc(F)cc1NC(=O)c1cccc(N(C)C)c1 | inactive | – |
| Cc1ccc(-n2nc(-c3ccco3)cc2C(=O)NCc2cccnc2)cc1 | inactive | – |
| COc1ccc2[nH]c(=O)c(CN(Cc3nnnn3CCc3ccccc3)CC3CCCO3)cc2c1 (stereo not given) | 25.1 µM (active) | – |
| Cc1csc(-c2nc3ccccc3n2C)n1 | 31.6 µM (active) | – |
| Cc1ccccc1NC(=O)NCc1ccco1 | inactive | – |
| Cc1occc1C(=O)Nc1cccc(Cn2cccn2)c1 | inactive | – |

| Compound | Potency | activity change, negative = inhibition |
| --- | --- | --- |
| O=C(Oc1cc(OC(=O)c2ccccc2)c2c(c1)OC(c1ccc(OC(=O)c3ccccc3)c(OC(=O)c3ccccc3)c1)[C@@H](OC(=O)c1ccccc1)C2)c1ccccc1 (stereo not given in full) | inactive | – |
| Cc1oc2nc(SCC(=O)NCc3cccnc3)nc(N)c2c1C | inactive | – |
| Cn1cccc1C(=O)NC(=O)COC(=O)Cc1coc2ccc3ccccc3c12 | 31.6 µM (active) | – |
| CCCc1nc2c3cnn(-c4cccc(Cl)c4)c3ncn2n1 | inactive | – |
| Cc1cc(C)cc(N)c1 | inactive | – |
| Cn1cc(-c2nc3cnc(N4CCNCC4)nc3n(CCc3ccccc3)c2=O)c2ccccc21 | inactive | – |
| Cc1cc(NC(=O)CSc2nnc(-c3ccc(Cl)s3)o2)no1 | 31.6 µM (active) | – |
| CN(CCOc1ccc(CC2SC(=O)NC2=O)cc1)c1ccccn1 (stereo not given) | 31.6 µM (active) | – |
| NC(=O)CSC1=Nc2ccccc2C2=NC(CCC(=O)NCc3ccc(F)cc3)C(=O)N12 (stereo not given) | 31.6 µM (active) | – |
| C=C1C([C@@]2(C)C(OC(C)=O)CC(=O)O[C@@](C)(COC(C)=O)C2CC(=O)OC)C(OC=O)C(OC(=O)C(O)C(C)CC)[C@]2(C)C(c3ccoc3)CC(=O)C12O (stereo not given in full) | inactive | – |
| COc1cccc(C(=O)c2cc3ccc(O)cc3oc2=O)c1 | inactive | – |
| CCOc1ccc(C(=O)N(Cc2ccc(N(C)C)cc2)C2CCS(=O)(=O)C2)cc1 (stereo not given) | inactive | – |
| COc1ccc2nc(NC(=O)c3ccc(Br)s3)sc2c1 | 31.6 µM (active) | – |
| NS(=O)(=O)c1ccc(CCNC(=O)Nc2ccc(Cl)cc2)cc1 | inactive | – |
| Cc1cccc(OCc2nnc(SCc3nc4cc(C(F)(F)F)ccc4c(=O)[nH]3)o2)c1 | 31.6 µM (active) | – |
| O=C(CSc1nnc(-c2ccccn2)n1-c1ccccc1)Nc1ccc2c(c1)OCO2 | inactive | – |
| c1ccc(-n2ncc3c2ncn2c(CSc4nc5ccccc5s4)nnc32)cc1 | inactive | – |
| CCOc1ccc(OCC)c(NC(=O)CSc2nnc(Cn3cnc4ccccc43)n2C)c1 | inactive | – |
| COC(=O)c1cccc(NC(=O)CSc2nc(C)cc(=O)[nH]2)c1 | inactive | – |
| CC(=O)OCC(=O)[C@@]1(O)CCC2C3CCC4=CC(=O)CC[C@]4(C)C3C(=O)C[C@]21C (stereo not given in full) | inactive | – |
| O=C(Cn1nnc(-c2ccc(CN3CCOCC3)cc2)n1)NC1CCCCC1 | inactive | – |
| CN/C(=C\[N+](=O)[O-])NCCSCc1csc(CN(C)C)n1 | inactive | – |

| Compound | Potency | activity change, negative = inhibition |
| --- | --- | --- |
| Cc1c(C(=O)Nc2ccccc2Cl)oc2ccc(S(=O)(=O)N3CCC4(CC3)OCCO4)cc12 | 25.1 µM (active) | – |
| CNc1nc(-c2ccccc2OC)nc2ccccc12 | inactive | – |
| CCCNC(=O)OC[C@@H]1O[C@H](c2ccccc2)C=C[C@@H]1Oc1ccc(OC)cc1 | – | -0.586% [at 11.4 µM] (inactive) |
| Cc1cccn2c(=O)c3cc(C(=O)NCc4ccccn4)n(C)c3nc12 | 3.16 µM (active) | – |
| COc1ccc(NC(=O)Nc2cccc3cccnc23)cc1 | inactive | – |
| N#CCCN1CCN(S(=O)(=O)c2ccc(S(=O)(=O)NC3CCCCC3)cc2)CC1 | inactive | – |
| CCOc1ccc(C2C(C(=O)NC)=C(C)Nc3nc4ccccc4n32)cc1OC (stereo not given) | inactive | – |
| COc1cc(C2C(C(=O)Nc3ccc(F)cc3)=C(C)Nc3nc(CCCO)nn32)cc(OC)c1OC (stereo not given) | inactive | – |
| CCC(=O)N(Cc1cc2cc(OC)ccc2[nH]c1=O)c1ccccc1C | 25.1 µM (active) | – |
| COCCNC(=O)C(c1ccc(C)o1)N(Cc1cccs1)C(=O)c1snc(C(N)=O)c1N (stereo not given) | 25.1 µM (active) | – |
| CC(C)c1ccc(-c2nn[nH]n2)cc1 | inactive | – |
| CC(C)OC(=O)C(C#N)c1nc2ccccc2nc1N1CCN(Cc2ccccc2)CC1 (stereo not given) | inactive | – |
| Cc1ccnc(N2CCCC(C(=O)Nc3cc(F)ccc3C)C2)n1 (stereo not given) | 25.1 µM (active) | – |
| O=c1c(-c2cccs2)nc2cnc(Oc3ccccc3)nc2n1-c1ccccc1 | 25.1 µM (active) | – |
| Cc1cccc(NC(=O)CSC(N)=O)c1C | 31.6 µM (active) | – |
| COc1ccc(NC(=O)c2ccc(OC)cc2)cc1 | inactive | – |
| CO[C@H]1COC(=O)C/C=C\[C@H](C)COC(=O)[C@@H](OCc2ccccc2)/C=C\[C@@H]1C | – | -3.84% [at 11.4 µM] (inactive) |
| COc1ccc(NC(=O)CN2CCN(S(=O)(=O)c3ccc(F)cc3)CC2)cc1Cl | inactive | – |
| CCCC(=O)Nc1cccc(-c2cn3ccsc3n2)c1 | inactive | – |
| COc1ccccc1-c1nnc(SCC(=O)Nc2cc(C)on2)o1 | inactive | – |
| FC(F)(F)c1ccc(CN2C[C@@H]3C(c4ccccc4)C4(c5ccccc5)CC3(C4)[C@H]2c2ccccc2)cc1 (stereo not given in full) | inactive | – |
| COc1ccc(C(=O)Nc2ccc3c(c2)OCO3)cc1OC | inactive | – |
